Hits are enriched below; roughly 21% of the tested compounds scored in any of these assays.
Cycloheximide cs: counter-screen for Shiga toxin inhibitors: cycloheximide protein synthesis inhibition. max response, %. 300,000 compounds, 12% hits. AID 2314. cell reporter, cycloheximide protein synthesis inhibition counterscreen; in the data active means max response mostly above about 13%, no sharp cut-off; inactive means mostly below about 14%; further: read at 38.3 µM for the half of the compounds with a filed dose; 0% is about no effect
Pf growth 48h: P. falciparum growth inhibition at 48 hours (one generation); P. falciparum luciferase growth in erythrocytes, 48 h; Potency, µM (top dose mostly 28.7 µM), inactives show at the top dose activity change, negative = inhibition, actives largely listed as inhibitors; 310,000 compounds, 5.9% hits; AID 504832; active means well fitted inhibition curve with a large enough effect; inconclusive means small, poorly fitted or top-dose-only effect, or another doubt; inactive means no such curve, though single readings can be large or run the other way; further: potency means the concentration at half of the fitted maximal effect; on the % scale 0 is the no-effect control and ±100 the full control effect
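First compound was added to culture medium, then infected red cells at 0.1% parasitemia and 2% hematocrit (final). After incubation at 37 C under 5% CO2, luciferase detection reagent was dispensed and light output recorded.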
SARS PLpro yeast: SARS-CoV PLP inhibition in yeast. S. cerevisiae expressing SARS-CoV PLpro, growth rescue. Potency, µM (titrated, usually from 32.9 µM), inactives show top-dose activity, positive = growth rescue, hits mostly activators. 330,000 compounds, 0.19% hits; further: potency means the concentration at half of the fitted maximal effect; 0% is about no effect; nearly all actives have a fitted effect of over 55% in size
NS1 inh: blocks influenza NS1 protein function; Potency, µM (series often up to 46.1 µM), inactives show at the top dose activity, positive = more growth; 270,000 compounds, 0.4% hits; AID 2326; further: potency means the concentration at half of the fitted maximal effect; actives are rising curves; nearly all actives have a fitted effect of over 50% in size
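Compounds were scored for reversing the slow growth caused by influenza A NS1 in S. cerevisiae, measured by optical density at 600 nm. Assay medium contained 2% galactose at pH 6.0; NS1-free yeast of the same strain were the positive control.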
Pf growth 96h: P. falciparum growth inhibition at 96 hours. Potency, µM (doses to about 28.7 µM), without a hit: at the top dose activity change, negative = inhibition, most hits filed as inhibitors. P. falciparum luciferase reporter growth, 96 h. 320,000 compounds, 6.9% hits; active means well fitted inhibition curve with a large enough effect; inconclusive means small, poorly fitted or top-dose-only effect, or another doubt; inactive means no such curve, though single readings can be large or run the other way; further: potency means the concentration at half of the fitted maximal effect; on the % scale 0 is the no-effect control and ±100 the full control effect
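Luminescence readout: decreased luciferase signal marks inhibited growth of reporter-expressing P. falciparum in infected red cells (2% hematocrit, 0.05% parasitemia final), exposed to compound two generations (96 h, 37 C, 5% CO2).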
Shiga inhibitor: Shiga toxin inhibition; Vero cells, Shiga toxin protein synthesis inhibition reporter; inhibition, % at 38.7 µM; 290,000 compounds, 9.2% hits; AID 2315; in the data active means inhibition mostly above about 28%, no sharp cut-off; inactive means mostly below about 43%; further: 0% is about no effect
Active calls of the source: *; ? = inconclusive; . = no result shown; [ ] = another dose, or the depositor's remark. Unless noted, the call rests on the fitted dose curve.

SMILES	Cycloheximide cs	Pf growth 48h	SARS PLpro yeast	NS1 inh	Pf growth 96h	Shiga inhibitor
COC(=O)Cc1csc(NCc2ccccc2)n1	-3	4%	8%	3%	1%	1
NCC(O)CN1CCN(Cc2ccccc2)CC1 (stereo not drawn)	-3	11%	2%	-1%	23%	6
O=C1N=C(N2CCCCC2)S/C1=C\c1ccccc1F	22*	-1%	-18%	-38%	?	61*
O=C(CSc1n[nH]c(-c2ccccc2)n1)c1ccc(O)c(O)c1	3	13%	-24%	-14%	?	-2
Cc1nn(-c2ccccn2)c2c1C(c1ccccc1Cl)C1=C(N2)c2ccccc2C1=O (stereo not drawn)	-1	?	8%	19%	12µM*	-5
CC(C)N1C(=O)NC(=O)C2(Cc3cc([N+](=O)[O-])ccc3N(C)C2c2ccccc2)C1=O (stereo not drawn)	-3	?	-6%	2%	12µM*	-12
Cc1c(Cl)cccc1NC(=O)c1ccc(-n2ccnc2)nc1	-7	?	-4%	-3%	?	-9
N/C(=N\OC(=O)c1ccc([N+](=O)[O-])cc1Cl)c1ccccn1	14*	117%	-5%	-19%	?	32
NS(=O)(=O)c1ccc2nc(NC(=O)c3ccc4ncsc4c3)sc2c1	9.3*	131%	0%	5%	15%	33
CN(Cc1ccccc1)C(=O)COc1ccc(C(C)(C)C)cc1	27*	-24%	1%	2%	-8%	57*
c1ccc2nc3c(nc2c1)[nH]c1ccccc13	64*	.	-17%	-36%	2%	103*
CC(CC(=O)NCc1ccco1)S(=O)(=O)c1ccc2c(c1)CCN2C(=O)C1CC1 (stereo not drawn)	-6	-6%	4%	-6%	8.3µM*	-13
COc1c(OC(C)=O)ccc(/C=C/c2ccc3ccccc3n2)c1[N+](=O)[O-]	29*	-70%	-21%	-13%	?	99*
O=C(CCNC(=O)c1ccc([N+](=O)[O-])cc1)Nc1nccs1	-3	6%	0%	7%	4%	-5
O=C(NCCN1CCOCC1)C1(C(F)(F)F)C/C(=C/CCO)CCCO1 (stereo not drawn)	-8	.	.	.	.	-4
Cc1cc(N2C(=O)Cc3ccccc3C2=O)ccc1C(C)C	19*	15%	-3%	9%	10%	27
COc1cc(C(=O)NC2CCCC(C)C2C)ccc1OCC(=O)N1CCOCC1 (stereo not drawn)	.	9%	-6%	.	-9%	.
CCCCNC(=O)Nc1ccccc1CC	-1	-7%	1%	9%	-14%	-3
CCC(C)(C)n1nnnc1C(c1cccs1)N1CCc2ccccc21 (stereo not drawn)	-1	9.3µM*	-9%	-76%	8%[5.75 µM]	7
CCOCC(=O)N1CCN(c2ccccc2OC)CC1	-4	5%	2%	1%	27%	3
N#CC(C#N)=Cc1cc2ccccc2nc1N1CCCCC1	42*	-29%	-40%	-21%	-10%	41*
Cc1ccc(C(=O)CSc2nnc(-c3ccco3)n2C)cc1	35*	-9%	1%	-6%	-23%	52*
O=S(=O)(Nc1cccc(-n2cnnn2)c1)c1ccc(F)cc1	.	-23%	2%	.	26%	.
Cc1ccc(C(=O)Nc2cccc(NC(=O)c3ccc(C)c([N+](=O)[O-])c3)n2)cc1[N+](=O)[O-]	0	1.7µM*	-3%	-1%	?	7
O=C(NCc1ccccc1)c1nncc(-c2ccccc2)n1	.	-3%	2%	.	?	.
COc1ccc(CNc2nc3ccccc3s2)cc1OC	45*	106%	-8%	-14%	?	66*
CC(=O)Nc1nc(-c2cccc3ccccc23)cs1	15*	6%	-6%	-33%	88%	15
O=C(CSc1ccccn1)C12CC3CC(CC(C3)C1)C2	2	-16%	-1%	-33%	31%	19
COC(=O)Cn1ncc2c3ccccc3n(C)c2c1=O	25*	38%	2%	-49%	?	43*
COc1cc(OC)cc(C(=O)NCC(=O)Nc2ccc(C)c(Cl)c2)c1	4	-7%	-2%	0%	-24%	20

High-throughput results: PubChem BioAssay, National Center for Advancing Translational Sciences (NCATS)
